This passage reports composite z-score, composite Z-score and z-score results from PubChem BioAssay.

One experiment deals with Albumin (Bos taurus) (UniProt P02769). Nature of the experiment: bovine serum albumin binders on microarray, profiling panel, artefact control for SMM control protein annotation, biochemical, small-molecule microarray, Alexa647 label, 635/667 nm fluorescence (AID 1118).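 Further: score merges 667 nm emission intensity and signal-to-noise per printed compound spot.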 The settings on record: BSA-A647 binding, fluorescence 635 nm, higher = more signal.
Experiment [1] in a line: small-molecule microarray binders of probe aXIP, primary screen, biochemical, NeuroSMM set, 635/667 nm fluorescence (AID 1119).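 Further: probe is the protein aXip251-270 applied at 1 µg/mL to compound-printed slides; binding of probe to printed compounds measured as 667 nm fluorescence plus signal to noise.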 The settings on record: higher = more signal, called active from +8 up or from −8 down.
Experiment [2] in a line: small-molecule binders of probe aNOTCH3, primary screen, biochemical, small-molecule microarray, 635/667 nm fluorescence (AID 1120).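 Further: probe is a biotin-tagged antibody raised against NOTCH3 rather than NOTCH3 protein; score merges spot fluorescence near 667 nm with spot signal to noise.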 As to conditions: higher = more signal.
Experiment [3] in a line: small-molecule binders of probe aNOTCH2, primary screen, biochemical, small-molecule microarray, 635/667 nm fluorescence (AID 1121).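 Further: score merges feature fluorescence read at 667 nm with its signal to noise.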 The settings on record: higher = more signal.
In experiment [4] the target is Carbonic anhydrase 2 (Homo sapiens) (UniProt P00918). As to the kind of experiment: CAII small-molecule binders, profiling panel, biochemical, small-molecule microarray, Alexa647-labelled CAII (AID 1122). The settings on record: CAII-A647 binding fluorescence, higher = more signal.
The nature of experiment [5]: COS7 lysate on small-molecule microarray, probe aHis, 635 nm (AID 1123).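 Further: z-score combines 667nm fluorescence intensity with signal-to-noise per printed compound spot.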 The settings on record: COS7 cell lysate, fluorescence, higher = more signal.
Experiment [6] can be described thus: compound binding in COS7 lysate, probe aLAP1, primary screen, cell lysate, small-molecule microarray (AID 1124).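 Further: lysate comes from COS7 cells expressing LAP1 and is applied at 0.3 µg/mL; score merges spot fluorescence near 667 nm with signal-to-noise over triplicate slides.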 As to conditions: probe aLAP1, fluorescence, higher = more signal.
Another experiment relates to Sam68 (KHDRBS1). As to the kind of experiment: Sam68 small-molecule binders, primary screen, biochemical, small-molecule microarray, 635 nm fluorescence (AID 1125).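 Further: score merges 667 nm channel intensity with signal to noise over triplicate slides.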 As to conditions: small-molecule microarray binding, higher = more signal.
The subject of experiment [7] is Chordin-like protein 2 (CHRDL2). As to the kind of experiment: CHRDL2 small-molecule binders, primary screen, biochemical, small-molecule microarray, 635 nm fluorescence (AID 1126).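 Further: printed compound slides probed with Chrdl2 protein at 4 µg/mL for 1 h at 4 C; score merges 667 nm emission intensity with signal to noise over three replicate slides.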 As to conditions: small-molecule microarray binding, fluorescence 635 nm; higher = more signal.
Experiment [8] concerns the target Concanavalin-A (Canavalia ensiformis) (UniProt P02866). Nature of the experiment: ConA small-molecule binders, primary screen, artefact control for SMM control protein annotation, biochemical, small-molecule microarray, Alexa647 label, 635 nm (AID 1127).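 Further: z combines 667 nm emission intensity with signal-to-noise across three replicate slides.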 As to conditions: ConA-A647 binding fluorescence, higher = more signal.
Experiment [9] in a line: anti-His antibody binders, primary screen, artefact control for SMM control protein annotation, biochemical, small-molecule microarray, 635 nm fluorescence (AID 1128).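 Further: score merges feature fluorescence with signal-to-noise for each printed compound spot.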 As to conditions: anti-His Alexa647 antibody binding, higher = more signal.
Experiment [10] relates to Human papillomavirus type 1a E7 protein (residues 1-88). Nature of the experiment: HPV1a E7 small-molecule binders, primary screen, biochemical, small-molecule microarray, residues 1-88, 635 nm (AID 1129). As to conditions: small-molecule microarray binding, fluorescence 635 nm; higher = more signal.
Experiment [11] has as its target Focal adhesion kinase 1 (Homo sapiens) (UniProt Q05397). Nature of the experiment: small-molecule microarray binders of FAK, primary screen, biochemical, 635/667 nm fluorescence, BSA, DTT (AID 1130).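 Further: composite of spot emission at 667 nm and signal to noise over triplicate slides.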 As to conditions: PTK2 binding, 635 nm fluorescence, higher = more signal.
The subject of experiment [12] is Fibrinogen (Alexa647-labelled). Nature of the experiment: fibrinogen binders on compound microarrays, profiling panel, artefact control for SMM control-protein annotation, biochemical, small-molecule microarray, 635/667 nm fluorescence (AID 1131).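 Further: z-score merges 667 nm fluorescence with per-spot signal-to-noise over triplicate slides.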 The settings on record: fibrinogen-A647 binding fluorescence, higher = more signal.
In experiment [13] the target is Follistatin (Homo sapiens) (UniProt P19883). As to the kind of experiment: follistatin binders on small-molecule microarrays, primary screen, biochemical, small-molecule microarray, 635/667 nm fluorescence (AID 1132). The settings on record: FST binding, 635 nm fluorescence, higher = more signal.
For experiment [14], the target named is Fibroblast growth factor 2 (Homo sapiens) (UniProt P09038). Nature of the experiment: FGF2 binders on small-molecule microarrays, primary screen, biochemical, small-molecule microarray, 635/667 nm fluorescence (AID 1133). The settings on record: small-molecule microarray binding, FGF2, fluorescence 635/667; higher = more signal.
The nature of experiment [15]: mitochondrial membrane potential change in A549 cells, profiling panel, cell-based, JC-1 fluorescence, basal, 24 h, 100 nL (AID 1138).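 Further: A549 lung adenocarcinoma cells under basal conditions with no added stimulus; test concentration not given here.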 The settings on record: higher = more signal.
The next experiment has as its system Lefty1. Nature of the experiment: Lefty1 binders on small-molecule microarrays, primary screen, biochemical, small-molecule microarray, 635/667 nm fluorescence (AID 1139). The settings on record: small-molecule microarray binding, fluorescence 635/667; higher = more signal.
In experiment [16] the test system is wheat germ agglutinin (Triticum aestivum), Alexa647-labelled. As to the kind of experiment: wheat germ agglutinin binders on compound microarrays, profiling panel, artefact control for SMM control-protein annotation, biochemical, small-molecule microarray, 635/667 nm fluorescence (AID 1140).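 Further: score merges 667 nm feature emission with signal to noise over triplicate slides.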 The settings on record: WGA-A647 binding, 635 nm fluorescence, higher = more signal.

In experiment [17] the target is Luciferin 4-monooxygenase (Photinus pyralis) (UniProt P08659). As to the kind of experiment: firefly luciferase enzyme inhibitors, primary screen, biochemical, luminescence, purified enzyme, 2006 set (AID 1141).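 Further: cell-free assay with purified firefly luciferase at 100 ng per well in PBS; test concentration not given here.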 The settings on record: SteadyGlo luminescence, 30 min, higher = more signal, called active from +8 up or from −8 down.

The source made the active and inactive calls.

Sequence of Albumin (Bos taurus) (P02769 whole entry, looked up): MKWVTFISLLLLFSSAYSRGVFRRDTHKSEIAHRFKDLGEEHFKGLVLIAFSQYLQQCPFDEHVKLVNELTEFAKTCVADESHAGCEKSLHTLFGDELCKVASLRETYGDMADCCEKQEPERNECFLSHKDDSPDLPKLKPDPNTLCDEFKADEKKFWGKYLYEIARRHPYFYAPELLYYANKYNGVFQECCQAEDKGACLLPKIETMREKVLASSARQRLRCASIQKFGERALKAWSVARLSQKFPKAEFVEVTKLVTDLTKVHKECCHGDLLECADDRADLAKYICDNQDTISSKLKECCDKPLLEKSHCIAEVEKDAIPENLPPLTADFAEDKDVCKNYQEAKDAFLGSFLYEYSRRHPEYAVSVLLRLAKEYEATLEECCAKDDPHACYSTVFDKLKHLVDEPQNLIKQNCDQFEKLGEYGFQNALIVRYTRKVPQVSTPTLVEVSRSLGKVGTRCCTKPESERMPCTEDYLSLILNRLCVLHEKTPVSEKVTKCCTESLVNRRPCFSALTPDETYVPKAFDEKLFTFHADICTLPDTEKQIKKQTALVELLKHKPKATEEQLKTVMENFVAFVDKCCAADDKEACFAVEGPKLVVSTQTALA
Sequence of Luciferin 4-monooxygenase (Photinus pyralis) (P08659 whole entry, looked up): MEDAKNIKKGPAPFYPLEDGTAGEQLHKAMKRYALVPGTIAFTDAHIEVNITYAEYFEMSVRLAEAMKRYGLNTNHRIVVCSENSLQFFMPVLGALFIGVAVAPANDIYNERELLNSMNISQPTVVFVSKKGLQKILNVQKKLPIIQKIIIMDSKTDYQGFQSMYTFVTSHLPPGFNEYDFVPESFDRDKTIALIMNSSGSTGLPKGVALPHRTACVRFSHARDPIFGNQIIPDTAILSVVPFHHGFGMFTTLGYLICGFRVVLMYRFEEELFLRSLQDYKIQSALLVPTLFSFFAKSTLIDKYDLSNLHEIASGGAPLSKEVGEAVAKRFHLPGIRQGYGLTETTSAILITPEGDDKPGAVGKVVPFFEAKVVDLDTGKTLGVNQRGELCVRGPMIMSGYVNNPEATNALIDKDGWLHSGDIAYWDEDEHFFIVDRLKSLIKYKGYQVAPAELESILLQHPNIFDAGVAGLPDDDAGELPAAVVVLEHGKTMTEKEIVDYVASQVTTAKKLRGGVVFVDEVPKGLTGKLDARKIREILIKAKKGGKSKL
Sequence of Focal adhesion kinase 1 (Homo sapiens) (Q05397 whole entry, looked up): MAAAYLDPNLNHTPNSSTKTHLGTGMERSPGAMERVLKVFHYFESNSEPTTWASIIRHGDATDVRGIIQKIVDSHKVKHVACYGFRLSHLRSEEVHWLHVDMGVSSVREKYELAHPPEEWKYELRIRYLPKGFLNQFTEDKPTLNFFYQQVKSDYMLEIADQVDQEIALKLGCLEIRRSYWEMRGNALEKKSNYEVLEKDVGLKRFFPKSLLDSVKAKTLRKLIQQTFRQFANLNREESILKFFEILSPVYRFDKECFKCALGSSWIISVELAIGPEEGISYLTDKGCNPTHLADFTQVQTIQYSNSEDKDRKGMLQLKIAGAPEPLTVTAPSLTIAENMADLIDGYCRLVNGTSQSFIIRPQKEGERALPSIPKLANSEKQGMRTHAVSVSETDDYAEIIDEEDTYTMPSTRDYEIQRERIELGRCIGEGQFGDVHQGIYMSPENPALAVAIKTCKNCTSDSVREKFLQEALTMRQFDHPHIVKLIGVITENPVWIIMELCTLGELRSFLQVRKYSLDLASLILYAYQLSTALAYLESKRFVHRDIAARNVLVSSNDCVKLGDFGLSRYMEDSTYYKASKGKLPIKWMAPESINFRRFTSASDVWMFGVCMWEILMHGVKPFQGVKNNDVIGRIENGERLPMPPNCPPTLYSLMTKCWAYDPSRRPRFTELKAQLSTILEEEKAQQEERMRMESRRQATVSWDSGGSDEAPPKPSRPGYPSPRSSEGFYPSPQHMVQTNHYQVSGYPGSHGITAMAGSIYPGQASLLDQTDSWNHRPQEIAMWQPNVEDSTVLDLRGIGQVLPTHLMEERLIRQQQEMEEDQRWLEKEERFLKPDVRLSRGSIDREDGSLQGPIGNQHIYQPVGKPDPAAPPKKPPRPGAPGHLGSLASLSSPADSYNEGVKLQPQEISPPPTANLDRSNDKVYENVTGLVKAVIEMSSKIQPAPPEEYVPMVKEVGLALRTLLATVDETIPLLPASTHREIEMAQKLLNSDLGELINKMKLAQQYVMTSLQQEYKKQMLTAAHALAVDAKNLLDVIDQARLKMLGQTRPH
Sequence of Follistatin (Homo sapiens) (P19883 whole entry, looked up): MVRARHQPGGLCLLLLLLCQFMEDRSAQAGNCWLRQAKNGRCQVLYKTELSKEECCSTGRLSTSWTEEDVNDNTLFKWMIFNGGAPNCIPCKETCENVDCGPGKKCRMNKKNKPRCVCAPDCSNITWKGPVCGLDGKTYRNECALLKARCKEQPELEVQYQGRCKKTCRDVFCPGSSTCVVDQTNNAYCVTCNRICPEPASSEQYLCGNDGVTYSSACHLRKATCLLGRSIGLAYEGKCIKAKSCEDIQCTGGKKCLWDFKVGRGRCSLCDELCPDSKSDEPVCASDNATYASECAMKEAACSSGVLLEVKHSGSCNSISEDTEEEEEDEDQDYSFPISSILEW
Sequence of Concanavalin-A (Canavalia ensiformis) (P02866 whole entry, looked up): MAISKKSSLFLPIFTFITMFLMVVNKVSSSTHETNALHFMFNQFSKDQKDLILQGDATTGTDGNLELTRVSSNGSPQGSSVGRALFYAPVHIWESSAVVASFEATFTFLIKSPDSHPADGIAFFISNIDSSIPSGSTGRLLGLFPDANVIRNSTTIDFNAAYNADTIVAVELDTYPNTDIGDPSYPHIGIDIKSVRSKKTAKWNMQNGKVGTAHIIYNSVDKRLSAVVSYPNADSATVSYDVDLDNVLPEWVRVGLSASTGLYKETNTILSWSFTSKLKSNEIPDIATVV
Sequence of Fibroblast growth factor 2 (Homo sapiens) (P09038 whole entry, looked up): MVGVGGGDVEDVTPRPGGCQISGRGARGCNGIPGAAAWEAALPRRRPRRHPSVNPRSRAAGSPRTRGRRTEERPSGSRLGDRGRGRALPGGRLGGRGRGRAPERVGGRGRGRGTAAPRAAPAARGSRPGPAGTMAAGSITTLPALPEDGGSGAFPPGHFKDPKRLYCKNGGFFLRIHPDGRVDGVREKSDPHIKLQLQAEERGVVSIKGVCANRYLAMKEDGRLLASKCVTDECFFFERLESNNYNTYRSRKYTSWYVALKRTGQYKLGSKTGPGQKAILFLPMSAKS

For the compound `CN1C2C=C(CCCO)C(C3C(=O)N(C(N)=O)C(=O)C32)C1C1CC1` (stereo not given), the composite z-score in the experiment with Albumin (Bos taurus) was -0.0873; in experiment [2], -0.272; in experiment [3] it was -0.14; in experiment [4], 0.234; in [5], 0.043; in experiment [6], -0.182. Also, the composite z-score in the experiment with Sam68 (KHDRBS1) was 0.0346; in experiment [7] it was -0.0334; in experiment [8], 0.31; in experiment [9], 0.352; in [10] it was 0.186; in experiment [11], -0.158. Further, the composite z-score is 0.481 in experiment [12]; -0.0169 in [13]; -0.148 in experiment [14]; 0.145 in the experiment with Lefty1; -0.123 in experiment [16]. In addition, the composite Z-score in experiment [1] is -1.14 (inactive). The z-score in experiment [15] is 0.771; in experiment [17], -0.938 (inactive).
On to `CCOC(=O)C[C@H]1[C@H](OC(=O)c2ccc(-c3ccccc3)cc2)[C@@H](NC(=O)CC(C)C)c2cc(OCCCO)ccc2N1C(=O)c1ccc2ccccc2n1`, for which the composite z-score in the experiment with Albumin (Bos taurus) is 0.363; in experiment [2], 0.041; in [3], -0.161; in [4] it was 0.0808; in experiment [5], 1.19; in experiment [6], -0.259. In addition, the composite z-score in the experiment on Sam68 (KHDRBS1) is 0.787; in experiment [7], 0.0987; in experiment [8], 1.07; in experiment [9] it was -0.282; in experiment [10], 0.516; in experiment [11] it was 0.365. In addition, the composite z-score in [12] turned out to be 0.944; in [13], 0.285; in experiment [14] it was 0.0792; in the experiment with Lefty1 it was 0.455; in experiment [16] it was 0.262. In experiment [1], the composite Z-score is -0.122 (inactive). For the same compound, the z-score in [15] is 0.5; in [17], 0.854 (inactive).
Turning to `C=CCC(OC(C)=O)[C@@H]1[C@@H](N(Cc2ccc(-c3cccc(C(F)(F)F)c3)o2)C(=O)Cc2ccc(OC)cc2)c2cc(OCCCO)ccc2N1C(=O)c1ccc(-c2ccccc2)cc1` (stereo not given in full), the composite z-score is 0.0925 with Albumin (Bos taurus); 0.0711 in experiment [2]; 0.0178 in experiment [3]; 0.251 in experiment [4]; 0.206 in [5]; -0.155 in experiment [6]. In addition, the composite z-score is 0.272 in the experiment with Sam68 (KHDRBS1); 0.121 in experiment [7]; -0.94 in experiment [8]; -0.0127 in [9]; -0.501 in experiment [10]; -0.326 in [11]. For the same compound, the composite z-score in [12] was -0.771; in experiment [13], 0.569; in experiment [14], 0.119; with Lefty1, 0.0533; in experiment [16], -0.402. For the same compound, the composite Z-score in [1] was -0.4 (inactive). Moreover, the z-score in [15] was 0.0544; in [17], 0.244 (inactive).
In the case of `COC(=O)c1c(CC[C@@H](CO)NC(=O)N2CCC[C@H]2Cn2cc(C3(O)CCCCC3)nn2)oc(C(C)=O)c1C(=O)OC`, the composite z-score with Albumin (Bos taurus) was 0.844; in experiment [2], -0.0328; in experiment [3] it was -0.0795; in experiment [4], 0.707; in experiment [5] it was 1.44; in [6], 0.473. Moreover, the composite z-score in the experiment with Sam68 (KHDRBS1) is 1.28; in experiment [7] it was 1.09; in experiment [8], 1.04; in [9] it was 0.794; in [10], 0.759; in experiment [11], -0.0763. For the same compound, the composite z-score is 0.888 in experiment [12]; 0.745 in experiment [13]; 1.59 in experiment [14]; 1.39 in the experiment with Lefty1; -0.0239 in [16]. Moreover, the composite Z-score in [1] was 0.506 (inactive). Further, the z-score in experiment [15] is -0.403; in experiment [17], 0.97 (inactive).
With `CCOC(=O)C[C@H]1[C@H](OC(=O)Cc2ccc3c(c2)OCO3)[C@@H](NC(=O)c2ccc3ccccc3n2)c2cc(OCCCO)ccc2N1C(=O)c1ccc2ccccc2n1`, the composite z-score with Albumin (Bos taurus) was 0.208; in [2] it was -0.0646; in experiment [3] it was -0.135; in [4] it was 0.371; in experiment [5], 0.986; in [6], 0.171. Also, the composite z-score in the experiment with Sam68 (KHDRBS1) worked out at 0.796; in [7] it was 0.0741; in experiment [8], 1.07; in experiment [9], 0.267; in experiment [10], 0.496; in experiment [11], 0.629. Besides, the composite z-score in experiment [12] is 0.913; in experiment [13] it was 0.497; in experiment [14] it was 0.13; in the experiment with Lefty1 it was 0.37; in [16] it was 0.754. The composite Z-score in [1] is -0.0069 (inactive). In addition, the z-score in [15] is 3.18; in [17], -1.83 (inactive).
